Reference: PubChem BioAssay (NCI)
Several values for one entry are separate records, joined by “and”; a condition that tells them apart may be missing. Equal entries are not always repeated. Compounds without any hit were thinned out: in the full panel of roughly 83,000, 20% have a hit.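 Compound tested at a single concentration for 48 hours in 96-well plates; a percent growth value below 10 was scored as active.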 Some structures have more than one record in an assay (separate samples or runs), and their calls can disagree. Activity calls are given as the source filed them.

tested on: HT29 colon; test: NCI-60 one-dose screen, 48 h (100 = growth as untreated, 0 = no growth, -100 = all killed); conditions: 10 µM
Description: Growth inhibition of the HT29 human tumor cell line is measured as a screen for anti-cancer activity. Cells are grown in 96 well plates and exposed to the test compound for 48 hours. Compounds are tested at a single concentration, which is 10^-5 M for most compounds. The reported endpoint is percent growth (GI% or GIPRCNT), where numbers from 0 - 100% represent growth inhibition, and numbers from -100% - 0 represent cell death. For example, a value of 40 represents 60% growth inhibition. A value of 0 means no net growth occurred over the course of the experiment. A value of -40 indicates 40% of cells at the beginning of the experiment died by the end of the experiment. A value of -100 means all cells are dead at the end of the experiment.
NCI-60 Human Tumor Cell Lines Screen was performed using the standard one-dose NCI protocol, which is described in more detail at https://dtp.cancer.gov/discovery_development/nci-60/default.htm.
Compounds with GIPRCNT values below 10 were considered active. Activity score was based on GIPRCNT using the following formula: […]
Score is 0 for GIPRCNT values of 100 or above, 50 for GIPRCNT values of 0, and 100 for GIPRCNT values of -100.

| Compound | growth |
| --- | --- |
| COc1ccc(Cl)cc1C(=O)NCCc1ccc(S(=O)(=O)NC(=O)NC2CCCCC2)cc1 | 127% (inactive) and 131% (inactive) |

same assay, conditions: 10 µM unless noted

| Compound | growth |
| --- | --- |
| COc1ccc2cc3[n+](cc2c1OC)CCc1cc2c(cc1-3)OCO2 | 93.8% (inactive) and 74.1% (inactive) |
| O=C(Nc1ccc(Br)cc1)c1cc(Br)ccc1O | 92.1% (inactive) and 36.7% (inactive) |
| O=[N+]([O-])c1ccc2nc3c4ccccc4c4ccccc4c3nc2c1 | 74.6% (inactive) |
| N#C/C(=C1C=C/C(=N/O)C(Br)=C/1)c1ccccc1 | 8.98% (active) |
| O=S(=O)(Nc1ccccc1)C1CCCCC1 | 99.1% (inactive) and 99.6% (inactive) |
| CCN1CCN(CCNc2nccc(-c3c(-c4cccc(O)c4)nc4sccn34)n2)S1(=O)=O | 45.3% (inactive) and 50.4% (inactive) |
| Oc1ccccc1C=NCC1CCC(CN=Cc2ccccc2O)CC1 (stereo not given) | 17.1% (inactive) |
| CCN(CC)C(=S)SSC(=S)N(CC)CC | 68.5% (inactive) and 94.4% (inactive) |
| CC(=O)c1ccccc1O | 107% (inactive) and 99.2% (inactive) and 111% (inactive) |
| ClC/C=C/CSc1ncnc2nc[nH]c12 | 98.4% (inactive) and 95.2% (inactive) |
| Oc1c(CN2CCCCC2)ccc2cccnc12 | 66.6% (inactive) and 28.6% (inactive) |
| CC(=O)c1ccc2c(c1)N(CCCN1CCN(CCO)CC1)c1ccccc1S2 | 69.1% (inactive) and -22.6% (active) |
| CC[N+](CC)(CC(=O)Nc1c(C)cccc1C)Cc1ccccc1 | 101% (inactive) and 102% (inactive) |
| OC1CCC(Oc2cccc3cnc(Nc4ccc5nc[nH]c5c4)nc23)CC1 (stereo not given) | 2.98% (active) and 46% (inactive) |
| O=C(N/N=C/c1ccccc1)N/N=C/c1ccccc1 | 109% (inactive) and 105% (inactive) |
| Oc1ccccc1/C=N\NC(=S)N/N=C/c1ccccc1O | 39.1% (inactive) and 54.6% (inactive) |
| O=C(CN1CCOCC1)N1CCOCC1 | 91% (inactive) |
| O=C(/C=C\c1ccnc2ccccc12)c1ccc([N+](=O)[O-])cc1 | 70.3% (inactive) and 3.25% (active) |
| CN(C)CCCNC1=C(Cl)C(=O)c2ccccc2C1=O | -26% (active) and -31.7% (active) |

| Compound | growth |
| --- | --- |
| COc1ccc(Cn2c(NCCN=C(N)N)nc(=O)n(Cc3ccc(F)cc3)c2=O)cc1 | 101% (inactive) and 100% (inactive) |
| Nc1n[nH]c(=S)n1-c1ccc(Cl)cc1 | 101% (inactive) |
| CC(=O)C(/C=N/C(N)=O)=C(/C)O | 101% (inactive) |
| Nc1ccc2[nH]c(-c3ccccc3)cc(=O)c2c1 | 78.7% (inactive) |
| CC1(c2ccc3ccccc3c2)CCC(=O)O1 (stereo not given) | 96.9% (inactive) |
| O=C(Nc1ccc(Cl)cc1)c1cc2ccccc2cc1O | 94.7% (inactive) and 8.61% (active) |
| O=C(CCc1ccc(O)cc1)N/N=C/c1cc(Br)ccc1O | 98.4% (inactive) |
| CCCCCN(CCCCC)CC(O)c1cc2c(c3ccccc13)CCCC2 (stereo not given) | 15.4% (inactive) and 16.2% (inactive) |
| O=[N+]([O-])c1ccc(Oc2ccccc2)cc1 | 113% (inactive) and 103% (inactive) |
| CCCCCn1sc(=O)n(Cc2ccc(CNC(=O)C(C)c3ccc(CC(C)C)cc3)cc2)c1=O (stereo not given) | 112% (inactive) and -52.1% (active) |
| Nc1ccccc1Nc1ccccc1 | 118% (inactive) and 97.4% (inactive) |
| CC(C)Cc1ccc(C(C)C(=O)NCc2ccc(Cn3c(=O)sn(CCCCl)c3=O)cc2)cc1 (stereo not given) | 104% (inactive) and -64% (active) |
| CNC(=O)c1cccnc1 | 105% (inactive) |
| Nc1ccc(N=Nc2ccc(S(=O)(=O)O)cc2)cc1S(=O)(=O)O | 118% (inactive) and 96.2% (inactive) |
| Nc1ncnc2c1ncn2C1CC(O)C(CO)O1 (stereo not given) | 109% (inactive) and 115% (inactive) |
| C=C1C(=O)O[C@H]2[C@H]1CC/C(COC(=O)NC1CCC(O)CC1)=C\CC[C@@]1(C)O[C@@H]21 (stereo not given in full) | 60% (inactive) and 43.7% (inactive) |
| CCC(=O)C(CC)c1cccc(OC)c1 (stereo not given) | 103% (inactive) |
| CN(C)c1ccc(C(Cc2ccc3ccccc3n2)Cc2ccc3ccccc3n2)cc1 | 0.736% (active) and 59.7% (inactive) |
| CCCCCCCCCCCCCCCc1cc(O)ccc1N | 105% (inactive) and 107% (inactive) |

same assay, conditions: 100 µM

| Compound | growth |
| --- | --- |
| COc1ccc(Cl)cc1C(=O)NCCc1ccc(S(=O)(=O)NC(=O)NC2CCCCC2)cc1 | 77% (inactive) |
